Hits are enriched below; roughly 14% of the tested compounds scored in any of these assays.
USP8 inh – inhibitors of human USP8 deubiquitinase. purified USP8, Ub-rhodamine cleavage fluorescence, 30 min. inhibition, % at 20 µM. hit rate 4.2% among 47,000
USP17 block – inhibitors of human USP17 deubiquitinase; inhibition, % at 50 µM; hit rate 6.5% among 47,000; purified USP17, Ub-rhodamine cleavage fluorescence, 3 h; AID 1645855, 2021; Ubiquitin carboxyl-terminal hydrolase 17-like protein 5 (Homo sapiens), A8MUK1
USP28 block – inhibitors of human USP28 deubiquitinase; purified USP28, Ub-rhodamine cleavage fluorescence, 30 min; inhibition, % at 25 µM; hit rate 3% among 47,000; AID 1645857, 2021
USP30 inh – inhibitors of human USP30 deubiquitinase; Ubiquitin carboxyl-terminal hydrolase 30 (Homo sapiens), Q70CQ3; purified USP30, Ub-rhodamine cleavage fluorescence; inhibition, % at 25 µM; hit rate 5.3% among 47,000; AID 1645860, 2021
USP10 block – inhibitors of human USP10 deubiquitinase. Ubiquitin carboxyl-terminal hydrolase 10 (Homo sapiens), Q14694. purified USP10, Ub-rhodamine fluorescence, 60 min. hit rate 1.1% among 47,000. inhibition, % at 20 µM
Numbers stand for hits; – = inactive; · = no result shown. No stated cut-off is given here; in the data, active means inhibition above about 30%; inactive means the rest.

SMILES	USP8 inh	USP17 block	USP28 block	USP30 inh	USP10 block
COc1cc(OC)c(C2C(C(=O)Nc3cccnc3)=C(C)Nc3ncnn32)cc1OC (configuration not stated)	–	–	–	–	–
CCOc1ccccc1CNC(=O)c1cc2c(=O)n(C)ccc2n1C	–	–	–	–	–
Cc1ccc(NC(=O)CC(NCCc2ccccc2)C(=O)O)cc1 (configuration not stated)	–	–	–	–	–
COc1ccc(CNc2nc(N3CCN(C)CC3)nc3c2cnn3C)cc1	–	–	–	–	–
COC(=O)c1cc(NC(=O)Nc2ccccc2C(F)(F)F)ccc1N1CCOCC1	–	–	–	–	–
Cc1c(Cl)cccc1-n1ncc(C(=O)N2CCN(Cc3ccccc3)CC2)c1C1CCNCC1	–	–	–	–	–
CCN1CCc2nc(NC(=O)CCCOc3ccc(C(C)=O)cc3)sc2C1	–	44.4	–	36.1	–
OC1CCN(c2cc(-c3cccnc3)nc(-c3cccnc3)n2)CC1	–	–	–	–	–
Fc1ccc(-c2nc(C3CC3)ncc2-c2nnnn2-c2ccccc2)cc1F	–	–	–	30.4	–
O=c1c2oc3ccccc3c2ncn1CCCn1ccnc1	–	–	–	–	–
Clc1ccc2nc(NC3=NCN(CCc4ccccc4)CN3)nc(-c3ccccc3)c2c1	–	–	–	38	–
O=c1c2c(ccn1Cc1nc(C3CC3)no1)ccn2Cc1cccnc1	–	–	31	–	–
COc1ccc(NC(=O)Cn2c(=O)n(C3CCCCC3)c(=O)c3ccccc32)cc1	–	–	–	–	–
COc1ccc(-c2nc(-c3ccccc3)[nH]c2S(=O)(=O)CC(=O)Nc2ccc(F)cc2)cc1	–	35.6	–	–	–
O=C(Nc1ccc(Cl)cn1)c1nn(C2CCS(=O)(=O)C2)c2c1CCCC2 (configuration not stated)	–	38.2	–	–	–
COC(=O)c1ccccc1Sc1nc2ccccc2cc1-c1cccc(C(F)(F)F)c1	–	–	–	–	–
CN(CC(=O)Nc1ccc(Cl)cc1)c1cnn(-c2nc3ccccc3[nH]2)c(=O)c1Cl	30	–	–	–	–
Cn1c(=O)n([C@@H](Cc2ccccc2)C(=O)N[C@@H](C(=O)O)c2ccc(O)cc2)c(=O)c2ccccc21	75.1	–	–	–	–
N#Cc1ccc(N2CCCN(C(=O)Nc3ccc(F)cc3F)CC2)nc1	–	–	–	–	–
CC(C)Oc1ccc(CNC(=O)c2cc(CN3CCOCC3)on2)cc1	–	–	–	–	–
O=C(Nc1ccccc1Br)N1CCN(c2cc(-c3cccnc3)[nH]n2)CC1	–	–	–	–	–
COc1ccccc1NC(=O)CN1C(=O)c2cccnc2Sc2ccccc21	–	–	–	–	–
NC(=O)c1ccc(Oc2ccc(Cl)cc2)nc1	–	32	37	–	–
Cc1ccccc1C(=O)Nc1cc(=O)n(C)c(=O)n1C	–	–	–	–	–
CCc1ccc2nc(NC(=O)c3ccc(=O)[nH]c3)sc2c1	–	33	–	–	–
SMILES	USP8 inh	USP17 block	USP28 block	USP30 inh	USP10 block
CCOc1cccc(C2c3c(oc4ccc(C)cc4c3=O)C(=O)N2CCN2CCOCC2)c1 (configuration not stated)	40.0	–	–	–	–
Cc1cc(C)cc(NC(=O)c2ccc(CSc3ncnc4nc[nH]c34)cc2)c1	–	–	–	–	–
Cc1ccc(NC(=O)CSc2nc(C)nc3c2oc2ccccc23)c(C)c1	–	–	–	31.6	–
C=C1CCC[C@]2(C)C[C@H]3OC(=O)C(CN(C)CC(O)c4ccc(O)cc4)[C@H]3CC12 (some centres not stated)	–	–	–	–	–
CC(c1ccccc1)N1CC(O)=C(c2nc3ccccc3s2)C1=N (configuration not stated)	90	–	–	–	45
O=C(Nc1cc(-c2ccccn2)no1)c1cccc(F)c1	–	–	–	–	–
COc1ccc(CCNCc2c(C(=O)O)c(C)n(-c3ccccc3)c2C)cc1OC	–	–	–	–	–
O=C1COC2(CCN(C(=O)N3CCCC3)CC2)CN1Cc1ccccc1	–	–	–	34	–
CCCCCC1CC2=C(C(=O)OC2=O)C(O)C(O)(CCCC)CC2=C1C(=O)OC2=O (configuration not stated)	–	–	–	–	–
COc1cc(OC)cc(C(=O)NC(C(=O)OCC(=O)c2c[nH]c3ccccc23)C(C)C)c1 (configuration not stated)	–	–	–	–	–
N#C/C(=C\c1ccc(C(F)(F)F)cc1)c1c[nH]c2ccccc12	–	32	–	–	–
COc1cc(NC(=O)Cn2c(=O)n(-c3ccc(CC(=O)NC4CCCC4)cc3)c(=O)c3ccccc32)cc(OC)c1	63	41	44	–	–
COc1ccc(S(=O)(=O)N2CCN(c3ccnc4cc(Cl)ccc34)CC2)cc1	–	–	–	32.9	–
CNc1cc(C)nc(C2CN(C(=O)c3ccc(C)n(C)c3=O)CCO2)c1 (configuration not stated)	–	–	–	32	–
CSc1ccccc1NC(=O)c1ccc(-n2cccn2)nn1	–	61.9	–	41.0	–
CC1(C)C(O)CCC2(C)C1CCC1(C)C2C(=O)C=C2[C@@H]3C[C@@](C)(C(=O)O)CCC3(C)CC[C@]21C (some centres not stated)	–	45.9	–	49.1	–
COc1ccc2[nH]c3c(c2c1)CCN1C(=O)N(c2ccccc2C(=O)NCc2ccccc2)C(=O)[C@]31C	–	61	–	–	–
CC(C)OC(=O)c1cc2c(ccn2-c2ccc(F)cc2)n1CC(=O)N(Cc1ccccc1)c1ccc(F)cc1	–	–	–	–	–
COc1ccc(N2CCN(CCCNC(=O)c3ccc4c(=O)n(CCc5ccccc5)c(=O)[nH]c4c3)CC2)cc1	–	–	–	–	–
Cc1ccc(C)c(NC(=O)C2CCN(c3nc4nc[nH]c(=O)c4s3)CC2)c1	–	–	–	–	–
CC(C)c1ccc(NC(=O)C2CCN(S(=O)(=O)c3cccc4cnccc34)CC2)cc1	–	–	45	–	–
COc1ccc(-c2nn(-c3ccccc3)cc2/C=C/C(=O)Nc2ccc(C(C)=O)cc2)cc1OC	–	55.2	48.1	83.5	–
COc1ccccc1NC(=O)CSc1nc(C)nc2c1oc1ccccc12	–	–	–	35.2	–
O=[N+]([O-])c1ccc(Cc2nnc(-c3ccccc3Cl)o2)cc1	–	35	48	–	–
CCN(c1ccc(NC(=O)COC(=O)c2cccnc2Nc2cccc(C(F)(F)F)c2)cc1)C(C)C	–	–	–	–	–
Cc1ccc(-c2nc(NC(=O)Nc3ccc(C(F)(F)F)cc3)sc2C)cc1Cl	–	32.8	–	–	–
COC(=O)c1ccc(OC(=O)C(NS(=O)(=O)c2ccc3c(c2)OCCO3)C(C)C)cc1 (configuration not stated)	–	–	–	–	–
O=C(COc1ccc([N+](=O)[O-])cc1)NC12CC3CC(CC(C3)C1)C2	–	–	–	–	–
COCc1ccc(-c2ccc(S(=O)(=O)C3CCN(CC(=O)c4ccc(F)cc4)CC3)cc2)cc1	–	–	–	–	–
Cc1nn(C)c(C)c1CNC(=O)C1CCN(c2nnc3ccc(C(F)(F)F)cn23)CC1	–	–	38	–	–

Screening data (PubChem BioAssay)
